In PMC11574364:

Key:
Assay in all cases: protein domain microarray probed with biotinylated miRNA; Domain array: 20 mM Tris-HCl pH 7.4, 200 mM KCl, 0.2 mM EDTA, 0.05% NP40, 2 ug/ul heparin, overnight 4 C. ORF array: PBS pH 7.0 with RNase inhibitor, 100 ng RNA; high values mean tight binding
Settings in all cases: ssRNA
[1] = molecular target: T1, YTHDF1 (Homo sapiens, UniProt Q9BYJ9)
T1 sequence: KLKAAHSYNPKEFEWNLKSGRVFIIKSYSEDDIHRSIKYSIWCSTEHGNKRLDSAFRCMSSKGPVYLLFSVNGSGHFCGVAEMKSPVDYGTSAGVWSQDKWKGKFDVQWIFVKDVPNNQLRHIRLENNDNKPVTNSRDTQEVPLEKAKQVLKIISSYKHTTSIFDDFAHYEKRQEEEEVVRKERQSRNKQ

[2] = molecular target: T2, RBM27 (Homo sapiens, UniProt Q9P2N5)
T2 sequence: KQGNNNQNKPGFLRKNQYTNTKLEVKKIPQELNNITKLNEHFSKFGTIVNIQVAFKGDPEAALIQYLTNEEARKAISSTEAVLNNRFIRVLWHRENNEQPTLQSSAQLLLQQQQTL

[3] = molecular target: T3, STAU2(3) (Homo sapiens, UniProt Q9NUL3)
T3 chain: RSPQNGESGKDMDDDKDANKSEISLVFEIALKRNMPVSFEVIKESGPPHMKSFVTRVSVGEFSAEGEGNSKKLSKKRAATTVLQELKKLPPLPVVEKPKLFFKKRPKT

[4] = molecular target: T4, RKHD3(1-2) (Homo sapiens, UniProt Q6ZN04)
T4 sequence: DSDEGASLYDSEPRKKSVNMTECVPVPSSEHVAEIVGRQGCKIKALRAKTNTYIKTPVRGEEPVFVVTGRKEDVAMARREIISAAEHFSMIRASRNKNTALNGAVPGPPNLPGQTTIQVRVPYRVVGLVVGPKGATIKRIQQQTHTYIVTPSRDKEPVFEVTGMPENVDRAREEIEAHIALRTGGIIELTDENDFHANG

[5] = molecular target: T5, RBM19(2-4) (Homo sapiens, UniProt Q9Y4C8)
T5 sequence: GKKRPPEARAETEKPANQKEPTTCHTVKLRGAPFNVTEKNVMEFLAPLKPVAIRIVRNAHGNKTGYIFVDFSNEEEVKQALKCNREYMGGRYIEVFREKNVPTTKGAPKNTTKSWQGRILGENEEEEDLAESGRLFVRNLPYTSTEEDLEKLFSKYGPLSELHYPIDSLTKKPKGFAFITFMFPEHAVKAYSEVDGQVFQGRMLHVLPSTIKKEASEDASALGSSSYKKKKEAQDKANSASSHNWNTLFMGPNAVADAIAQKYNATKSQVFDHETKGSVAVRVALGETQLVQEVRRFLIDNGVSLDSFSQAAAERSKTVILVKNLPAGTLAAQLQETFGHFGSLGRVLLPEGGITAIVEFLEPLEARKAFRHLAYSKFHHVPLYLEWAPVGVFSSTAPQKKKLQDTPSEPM

[6] = molecular target: T6, RBM26(2) (Homo sapiens, UniProt Q5T8P6)
T6 sequence: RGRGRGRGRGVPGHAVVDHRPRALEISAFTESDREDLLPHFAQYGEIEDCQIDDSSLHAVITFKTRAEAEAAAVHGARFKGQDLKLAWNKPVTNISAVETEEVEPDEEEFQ

[7] = molecular target: T7, RBM14 (Homo sapiens, UniProt Q96PK6)
T7 sequence: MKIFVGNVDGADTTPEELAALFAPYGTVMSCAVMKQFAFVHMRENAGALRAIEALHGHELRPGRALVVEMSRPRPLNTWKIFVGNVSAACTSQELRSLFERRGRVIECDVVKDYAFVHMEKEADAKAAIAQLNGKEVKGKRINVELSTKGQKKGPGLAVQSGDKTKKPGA

[8] = molecular target: RALYL (Homo sapiens, UniProt Q86SE5)
[9] = molecular target: T8, PIG38 (Homo sapiens, UniProt Q8TC92)
T8 sequence: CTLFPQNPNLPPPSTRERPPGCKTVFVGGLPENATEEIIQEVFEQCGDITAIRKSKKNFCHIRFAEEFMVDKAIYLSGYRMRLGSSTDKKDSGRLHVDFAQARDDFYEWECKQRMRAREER

[10] = molecular target: KRR1 (Homo sapiens, UniProt Q13601)
Chain of KRR1 (Q13601 36-250): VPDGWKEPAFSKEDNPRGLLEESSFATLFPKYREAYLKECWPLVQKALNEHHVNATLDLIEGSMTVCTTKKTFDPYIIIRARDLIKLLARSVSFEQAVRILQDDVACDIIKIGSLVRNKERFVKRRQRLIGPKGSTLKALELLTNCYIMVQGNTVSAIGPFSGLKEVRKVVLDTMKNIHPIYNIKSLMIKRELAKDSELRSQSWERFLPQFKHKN

Chain of RALYL (Q86SE5 1-115): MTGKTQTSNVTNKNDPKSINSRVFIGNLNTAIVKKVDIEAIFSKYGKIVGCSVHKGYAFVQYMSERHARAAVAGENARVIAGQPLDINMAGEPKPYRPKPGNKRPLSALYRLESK

Sequence	binding signal [1] [fluorescence intensity]	binding signal [2] [fluorescence intensity]	binding signal [3] [fluorescence intensity]	binding signal [4] [fluorescence intensity]	binding signal [5] [fluorescence intensity]	binding signal [6] [fluorescence intensity]	binding signal [7] [fluorescence intensity]	binding signal [8] [fluorescence intensity]	binding signal [9] [fluorescence intensity]	binding signal [10] [fluorescence intensity]
AGAGGUAGUAGGUUGCAUAGUU	52.7 ± 4.33	486 ± 29.4	34.1 ± 5.01	2320 ± 70.7	2390 ± 546	168 ± 6.55	26.3 ± 7.16	932 ± 89.3	44.1 ± 0.488	73.6 ± 7.55
UGAGGUAGUAGGUUGUAUAGUU	22.8 ± 4.72	102 ± 16.8	–	1250 ± 20.7	902 ± 121	23.4 ± 0.552	–	319 ± 85.1	21.4 ± 1.44	20.5 ± 1.99
UAGCUUAUCAGACUGAUGUUGA	–	145 ± 5.61	–	1110 ± 41.5	901 ± 119	–	–	190 ± 59.9	–	–
UGAGGUAGUAGGUUGUGUGGUU	113 ± 10.3	985 ± 77.1	121 ± 14.8	1502 ± 3.98	1520 ± 225	248 ± 3.91	66.3 ± 8.01	1030 ± 103	72.8 ± 3.97	153 ± 3.37
UGAGGUAGUAGGUUGUAUGGUU	76.9 ± 5.2	657 ± 47.5	60.2 ± 7.26	1740 ± 134	1810 ± 313	298 ± 14	39.7 ± 3.13	1090 ± 62.2	53 ± 2.3	92.2 ± 12.2
CAGUGCAAUGAUGAAAGGGCAU	51.305 ± 0.0212	288 ± 4.19	37.5 ± 2.47	1440 ± 55	2090 ± 439	25.8 ± 3.42	23.1 ± 3.36	381 ± 18.7	31.7 ± 0.785	74.2 ± 2.13
